PubChem BioAssay AID588334 (Broad Institute, 2011)
Hit rate of the full screen: of about 300,000 compounds, about 2,300 (0.77%) were called active. The sample holds actives, similar compounds and a random draw of the others, so the mix is not that of the screen. Unmarked numbers belong to inactive results.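 The calls were made as follows: active = mean activation of at least 80% with every replicate also reaching 80%; inconclusive = mean reaches 80% but some replicate falls short; inactive = the rest.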

assay: activators of MITF-driven TRPM1 promoter reporter, primary screen, cell-based, SK-MEL-5, luciferase, single point (AID 588334); conditions: SK-MEL-5 TRPM1-promoter luciferase, 24 h; at 12.5 µM; stronger effect = higher value; % of positive control, neutral wells = 0;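 also: 0% = neutral control wells and 100% = parthenolide positive control wells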

SMILES	activation
CCN(CC)S(=O)(=O)c1ccc(C)c(NC(=O)COc2ccc(Br)cc2Cl)c1	-17.2%
O=C1c2ccccc2C(=O)N1CCCCCCN1C(=O)c2ccccc2C1=O	-10.4%
COc1ccc(/C=N/NC(=O)Nc2ccc3nsnc3c2)c(OC)c1	4.9%
COc1ccc(-c2noc(CCCC(=O)NC3CCCC3)n2)cc1OC	4.98%
COc1ccc(C2NCCCC2c2ccccc2)cc1 (stereo unspecified)	-15.7%
COc1ccc(C(=O)NC(=S)NC2CCCCC2)cc1	73.7%
CC(C)(C)OC(=O)N(Cc1ccccc1)Cc1ccc(OCc2cccc(NC(=O)c3ccccc3)c2)cc1	-13.4%
C/C(=N\Nc1ccccc1)c1cccs1	-5.68%
COc1ccc(-c2c(C#Cc3ccccc3)c3ccccc3n2C)cc1	85.9% (active)
Cc1ccc(NN=C2C(=O)OC(C)(C)OC2=O)c(C)c1	120% (active)
CC(=O)c1ccc(NC(=O)CSc2nc3ccccc3c(=O)n2CCCN2CCOCC2)cc1	14.6%
COc1ccc(Nc2ccc3ccccc3c2)cc1	101% (active)
O=C1CC(c2ccccc2)=NN1c1ccc([N+](=O)[O-])cc1	29.1%
CCOC(=O)C1CCCN(C(=O)C2CCN(S(=O)(=O)c3ccc(Cl)c(C(F)(F)F)c3)CC2)C1 (stereo unspecified)	-3.48%
O=C(COC(=O)c1ccccc1C(=O)c1ccccc1)c1ccco1	1.5%
COc1ccc(C(=O)Nc2cc(S(=O)(=O)N3CCCC3)ccc2Cl)cc1	5.82%
CSCCC(NC(=O)COc1ccccc1)C(=O)N1CCN(c2cccc(C(F)(F)F)c2)CC1 (stereo unspecified)	8.6%
COc1ccc(CN2C(CC(=O)Nc3cccnc3)c3ccc(C(F)(F)F)cc3S2(=O)=O)cc1 (stereo unspecified)	11.4%
Oc1ccc(-n2nnnc2SCc2c(F)cccc2Cl)cc1	0.316%
C=CCn1c(SCc2c(C)noc2C)nc2sc3c(c2c1=O)CCC(C)C3 (stereo unspecified)	-11.8%
COc1ccc(S(=O)(=O)Nc2cccc3c2O[C@H](CN(C)S(=O)(=O)c2ccc(OC)cc2)[C@@H](C)CN([C@H](C)CO)C3=O)cc1	0.473%
COc1ccc2sc(-c3ccc(N(C)C)cc3)c(-c3ccc4cc[nH]c4c3)c2c1	102% (active)
COc1ccccc1OCc1ccc(C(=O)N2CCN(C)CC2)o1	1.8%
Cc1nc2cc(NCc3cccs3)ccc2n1C	90.7% (active)
CC(C)Cc1cc(C(=O)Nc2cc(Br)ccc2O)no1	42.2%
O=C1CC[C@@H]2CC3(C[C@@H]4CCN1[C@H]24)Nc1cc([N+](=O)[O-])ccc1NC3=NC1CCCCC1 (stereo partly specified)	3.73%

SMILES	activation
CCN(CC)S(=O)(=O)c1cccc(NC(=O)c2ccc(S(=O)(=O)N3CCCC3)cc2)c1	-10.8%
O=C(C[C@H]1C[C@H](C(=O)N2CCOCC2)[C@@]2(CCC3CCCC3)c3[nH]c4ccc(Cl)cc4c3CCN2C1=O)NCc1ccco1	-16.1%
CSc1ccccc1NC(=O)c1cc(Cl)sc1Cl	3.8%
COc1ccc2nc(N3CCN(C(=O)c4ccc([N+](=O)[O-])o4)CC3)sc2c1	-66.4%
Oc1ccc(-c2nc3ccccc3nc2-c2ccc(O)cc2O)c(O)c1	-29.5%
NC(=O)c1ccc(N2CCCC2)nc1	-7.45%
Cc1ccc2sc(NNC(=O)c3ccc4c(c3)OCCO4)nc2c1C	-0.623%
Cc1ccccc1OCC(=O)Nc1ccc2c(c1)ncn2C	152% (active)
Cc1ccc(C(=O)CNc2ccc(F)cc2)cc1	-0.394%
c1ccc2c(CSCc3nc4ccccc4[nH]3)cccc2c1	-9.4%
COc1ccc(-c2noc(CCC(=O)N3CCN(c4cccc(C)c4)CC3)n2)cc1	0.066%
CCN(CC)c1ccc(C(=O)OCC(=O)c2ccco2)cc1	83.2% (active)
Clc1ccccc1SCc1nc2ccccc2[nH]1	98.6% (active)
Cc1ccc(NC(=O)c2oc(=O)c3ccccc3c2-c2ccccc2)c(C)c1	-8.24%
O=C(Nc1ccn(CCCNCc2ccc3[nH]ccc3c2)c(=O)n1)OCc1ccccc1	-4.16%
CCCCNC(=O)C(C)N(CCN(C)C)C(=O)CCCCCN1C(=O)NC(c2ccc(Cl)cc2)C(C(=O)OCc2ccccc2)=C1C (stereo unspecified)	-93.7%
c1csc(-c2nc(-c3ccncc3)no2)c1	113% (active)
CCOc1cccc(C(=O)Nc2nnc(-c3cccs3)s2)c1	25.8%
CN(C(=O)c1cccc(NC(=O)Cc2cccc(NC(=O)C3CCCN(C(=O)C4CC4)C3)c2)c1)C1CCC1 (stereo unspecified)	-0.0755%
CC(C)(C)C(=O)c1cnc(Nc2ccccc2)s1	124% (active)
FC(F)(F)c1cccc(N/N=C/c2ccccc2)c1	88.5% (active)
CN(C)C(=O)CCc1ccc2c3c([nH]c2c1)[C@]1(CCc2ccccc2)[C@@H](C(=O)N2CCCCC2)C[C@H](CC(=O)NCCC2=CCCCC2)C(=O)N1CC3	-16.1%
O=C(NNC(=S)NC1CCCCC1)c1ccccc1Cl	9.14%
O=C(NCCC(=O)N1O[C@@H]2C=C[C@H]1C2)OCC1c2ccccc2-c2ccccc21	12.3%
COc1ccc(NC(=O)Nc2cccc3cccnc23)cc1	40.1%
CN(C)c1ccc(CSc2ccccc2)cc1	106% (active)

SMILES	activation
COc1cccc(/C=N/Nc2ccc(Cl)nn2)c1	93.6% (active)
Cc1ccc(CSc2nnc(-c3cnccn3)n2C)cc1	12.1%
COCCOC(=O)c1[nH]c2c(c1C)C(=O)CC(c1ccc(OC)cc1)C2 (stereo unspecified)	8.85%
O=C(O)c1ccc(S(=O)(=O)c2ccccc2)s1	-11%
CCC1([N+](=O)[O-])COC(c2ccc(C)cc2)OC1 (stereo unspecified)	1.68%
Cc1ccccc1CC1(CO)CCCN(C(=O)c2cc(-c3ccccc3)no2)C1 (stereo unspecified)	6.1%
Cc1cccc(C=CC(=O)c2ccc(Cl)cc2)c1	35.1%
COc1cccc(/C=N\Nc2nncc(-c3ccccc3)n2)c1	27.3%
O=C(NCCc1ccccc1)c1ccc2c(c1)N(Cc1ccccc1)CCS2	39.9%
COc1ccc(/C=C2/CCCc3ccccc3C2=O)cc1	39.3%
Cc1occc1C(=O)NNC(=S)NCC(C)C	-2.13%
O=C(Nc1cccc(F)c1)NC1CCCCCCC1	119% (active)
Nc1c(C(=O)Nc2ccc3c(c2)OCCO3)nnn1Cc1ccccc1	81.1% (active)
Cc1ccc(Cn2c(C)c3cnn(CC(=O)NCCN4CCOCC4)c(=O)c3c2C)cc1	-2.1%
COC(=O)c1ccc(NCc2cc(O)ccc2O)cc1	3%
CC(C)COC(=O)c1ccc(NC(=O)C2C3C=CC(C3)C2C(=O)O)cc1 (stereo unspecified)	105% (active)
COc1ccccc1C(=O)Nc1ccc(C)c(S(=O)(=O)N2CCCCC2)c1	-6.44%
CC1CCN(C(=S)c2ccc(-c3ccc(Cl)cc3Cl)o2)CC1	28%
COc1ccc([C@H]2CC(=O)C=C(/C=C/c3ccc(Cl)cc3)C2)cc1	55.4%
Cc1cc(C)c2nc(NC(=O)C3CCCO3)sc2c1 (stereo unspecified)	81.4% (active)
O=C(Nc1ccccc1)c1ccc2c(c1)OCCCO2	24.5%
CCCCOc1ccc(-c2nnc(-c3ccco3)o2)cc1	30.3%
CC1CCCN(c2ccc(C(=O)NCCc3ccccc3)cn2)C1 (stereo unspecified)	126% (active)
CCCSc1ccc([C@H]2N[C@@](Cc3ccccc3)(C(=O)OC)[C@H]3C(=O)N(C)C(=O)[C@@H]23)cc1	1.47%
COc1ccccc1-c1nnc(NC(=O)c2ccc3ncsc3c2)o1	-3.99%
Cc1nn(-c2ccc([N+](=O)[O-])cc2)c(N)c1-c1ccccc1	97.5% (active)

SMILES	activation
COc1ccc2c(c1)C(=O)CC(c1ccccc1)O2 (stereo unspecified)	54.8%
C/C(=N\Nc1ccc(Cl)nn1)c1ccccc1O	-45.2%
O=C(c1cccc(S(=O)(=O)N2CCCCCC2)c1)N1CCN(Cc2ccccc2)CC1	4.94%
COC(=O)c1cn(CC(=O)NCc2cccs2)c2ccccc12	81.5% (active)
O=C(Nc1ccc(N2CCCC2=O)cc1)c1cncc(Br)c1	114% (active)
Cc1ccc(C)c(S(=O)(=O)N2CCN(c3ncnc4sccc34)CC2)c1	-33.1%
Brc1ccc(CSc2ccc(-c3ccco3)nn2)cc1	71.9%
O=C(COC(=O)c1ccccc1)c1ccc2c(c1)OCCO2	17.6%
COc1ccc2nc(SCc3ccccc3)nc(C)c2c1	91.9% (active)
C=CCn1c(SCn2nnc3ccccc3c2=O)nnc1-c1ccc(Cl)cc1	-11%
O=C(/C=C/Nc1ccccc1)c1cnc(-c2ccccc2)s1	37.6%
COc1ccc(Nc2ncnc3sc(C)cc23)cc1	68.5%
O=C(NCCC1=CCCCC1)c1ccc(Cl)c([N+](=O)[O-])c1	31.3%
O=C(COC(=O)c1ccco1)NCc1ccc(Cl)cc1	-14.2%
COc1cc(C(=O)N2CCN(S(=O)(=O)c3ccc(C(C)C)cc3)CC2)ccc1OCC(=O)N1CCOCC1	-0.869%
Cc1cc(C(=O)N/N=C/c2ccccc2[N+](=O)[O-])c(C)o1	84.3% (active)
COc1cc(NC(=O)c2[nH]cnc2C(N)=O)cc(C(=O)Nc2cccc(C(F)(F)F)c2)c1	-88.9%
Cc1ccc(OCCNC(=O)c2cccc(S(=O)(=O)N3CCN(Cc4ccccc4)CC3)c2)cc1	-0.856%
Cc1cc2c(cc1C)NC1(C[C@H]3CCC(=O)N4CC[C@@H](C1)[C@@H]34)C(=NC(C)(C)CC(C)(C)C)N2 (stereo partly specified)	-10%
S=C(Nc1ccccc1)Nc1ccc2ccccc2c1	1.98%
O=C(NCCC1=CCCCC1)C1CCN(Cc2cnn(-c3ccccc3)c2-n2cccc2)CC1	11.4%
COc1ccc(/C=N/Nc2nc3ccccc3o2)cc1OC	56.1%
Cn1c(-c2ccc(F)cc2)cc2onc(-c3ccccc3Cl)c2c1=O	76.3%
